# Compounds without any hit were thinned out: in the full panel of roughly 83,000, 20% have a hit.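 Treatment: one concentration, 48 hours, 96-well format. Scoring: percent growth, with anything below 10 considered active.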 A number with no mark means an inactive call. The source made the active and inactive calls.
# Test system: T-47D breast
# Experiment: NCI-60 one-dose screen, 48 h (100 = growth as untreated, 0 = no growth, -100 = all killed)
# Conditions: 10 µM unless noted
# Description: Growth inhibition of the T-47D human tumor cell line is measured as a screen for anti-cancer activity. Cells are grown in 96 well plates and exposed to the test compound for 48 hours. Compounds are tested at a single concentration, which is 10^-5 M for most compounds. The reported endpoint is percent growth (GI% or GIPRCNT), where numbers from 0 - 100% represent growth inhibition, and numbers from -100% - 0 represent cell death. For example, a value of 40 represents 60% growth inhibition. A value of 0 means no net growth occurred over the course of the experiment. A value of -40 indicates 40% of cells at the beginning of the experiment died by the end of the experiment. A value of -100 means all cells are dead at the end of the experiment.
# NCI-60 Human Tumor Cell Lines Screen was performed using the standard one-dose NCI protocol, which is described in more detail at https://dtp.cancer.gov/discovery_development/nci-60/default.htm.
# Compounds with GIPRCNT values below 10 were considered active. Activity score was based on GIPRCNT using the following formula: […]
# Score is 0 for GIPRCNT values of 100 or above, 50 for GIPRCNT values of 0, and 100 for GIPRCNT values of -100.
row,SMILES,growth
1,N/C(=N\C(N)=N\c1nc2ccccc2s1)c1ccncc1,65.4%
2,COc1ccc(-c2cnoc2-c2ccc(OC)cc2O)cc1,40.3%
3,O=C(/C=C/c1cc(-c2ccc3c(c2)OCO3)n[nH]1)c1ccc2c(c1)OCO2,72.7%
4,Cc1ccc(-c2cc3nc(C(Cl)Cl)nc(-c4cccnc4)n3n2)cc1,37.9%
5,COc1ccc(-c2nc(/C=C3/C(=O)Nc4ccc(F)cc43)c3ccccn23)cc1,100%
6,COc1ccc(-c2nc(SCCC(C)C)nc(Nc3ccc(F)c(Cl)c3)c2C#N)cc1,72.4%
7,CN(CCCCCl)P(=O)(OCc1ccc([N+](=O)[O-])o1)C(F)(F)C[C@H](NC(=O)CNC(=O)c1ccc(N=[N+]=[N-])cc1)C(=O)NCCc1ccc(O)cc1 (stereo not given in full),90.5%
8,c1cc(C2=N[C@@H]3c4ccccc4C[C@@H]3O2)nc(C2=N[C@@H]3c4ccccc4C[C@@H]3O2)c1,101%
9,CC(C)(C)NCCC(O)c1cc2c(Cl)cc(Cl)cc2c2cc(C(F)(F)F)ccc12 (stereo not given),-78.3% (active)
10,COc1ccc(-c2ccc(C)n2-c2ccc(-c3nc4cc(Cl)ccc4s3)cc2)cc1,66.8%
11,N#Cc1c(-c2ccccc2)nc(SCC(=O)N2CCN(c3ccccc3)CC2)[nH]c1=O,99.4%
12,COc1cc(-c2nn(-c3cccc(NC(=O)Nc4ccc(Cl)c(C(F)(F)F)c4)c3)cc2-c2ccncc2)ccc1Cl,0.618% (active)
13,Cc1c(C(=N)C(C#N)C#N)c(=N)oc2c1ccc1ccccc12,71.9%
14,Cc1csc(NC(c2ccccc2)c2c(C)nc3ccccn23)n1 (stereo not given),86.9%
15,Fc1ccc(CNCCNc2ncnc3c2cnn3-c2ccccc2)cc1,83.7%
16,O=C1NN(C(=O)c2ccc(Cl)cc2)C(c2ccccc2)=N/C1=C\c1cn(-c2ccccc2)nc1-c1ccccc1,90.4%
17,CC(C)(C)c1[nH]nc2c1C(c1cc3ccccc3[nH]c1=O)Nc1cc(C(=O)Nc3ccc(Cl)cc3)ccc1N2 (stereo not given),40%
18,COc1cc(/C=C/C(=O)c2cccc(-n3cc(-c4cc(OC)c(OC)c(OC)c4)[nH]c3=O)c2)cc(OC)c1OC,8.37% (active)
19,C=C[C@@H]1C[C@@H]2Cc3c(C)cc(C)cc3N1O2,115%
20,CCCCN(CCCC)C(=O)CC,124%

row,SMILES,growth
1,CNC(=S)NNC(=O)C1CC1,104%
2,CC(C)(C)n1cc(-c2ccnc(NCCCNS(=O)(=O)c3ccc(F)cc3)c2)c(-c2cccc(O)c2)n1,31.2%
3,O=Nc1c(-c2cccc([N+](=O)[O-])c2)nc2ncccn12,73%
4,CCOC(=O)c1c(/N=C2\SC(=O)/C(=C\C(=O)OC)N2NC)sc2c1CCN(C(=O)OCC)C2,93.4%
5,COc1ccc(-c2cn(-c3cccc(C(=O)/C=C/c4cc(OC)c(OC)c(OC)c4)c3)c(=O)[nH]2)cc1OC,62.9%
6,CCOC(=O)c1ccc(NC(=O)N2CC(C)OC(C)C2)cc1 (stereo not given),94.4%
7,C=C(C)[C@@H]1CC[C@]2(C(=O)O)CC[C@]3(C)[C@H](CC[C@@H]4[C@@]5(C)C[C@@H](CC#Cc6ccc(C(F)(F)F)cc6)[C@H](O)C(C)(C)[C@@H]5CC[C@]43C)[C@@H]12,19%
8,CN1C=CN(Cc2ccc(-c3ccccn3)nc2)[CH-]1.CN1C=CN(Cc2ccc(-c3ccccn3)nc2)[CH-]1.[Au+3],40.2%
9,Fc1ccc(Nc2nc(NCCNc3ccnc4cc(Cl)ccc34)nc(N3CCOCC3)n2)cc1,83.3%
10,COC(=O)C(Sc1ccc(Cl)cc1)C1SC(=S)N(Cc2ccccc2)C1=O (stereo not given),81.7%
11,CC(=O)Oc1csc(N(C(C)=O)c2cc(C(=O)O)cc(C(=O)O)c2)n1,108%
12,CCn1c2ccccc2c2cc(NC(=O)Nc3ccc([N+](=O)[O-])cc3C)ccc21,29.3%
13,NC(=S)N/N=C(/CCN1CCCC1)CC(C1=C(O)C2=CCCCC2OC1=O)c1ccccc1 (stereo not given),47%
14,Cn1cc(-c2cnc3ccc(NC(=O)Nc4ccc(F)c(Br)c4)cc3n2)cn1,-38.1% (active)
15,CC(C)(C)n1cc(-c2ccnc(NCCCNS(=O)(=O)c3cccc(F)c3)c2)c(-c2cccc(O)c2)n1,35.7%
16,C=C[C@@H]1C[C@@H]2Cc3cc(Cl)ccc3N1O2,103%
17,Nc1nnc(-c2ccc3ccccc3c2O)o1,87.2%
18,COc1cc(-c2nn(-c3cccc(NC(=O)Nc4cc(C(F)(F)F)cc(C(F)(F)F)c4)c3)cc2-c2ccncc2)ccc1Cl,4.45% (active)
19,Cc1cc(N/N=C/c2nc(-c3ccccc3)oc2C)c2cc(Cl)ccc2n1,-1.37% (active)
20,COc1cccc(-c2nc3sccn3c2-c2ccnc(NCCCNS(=O)(=O)c3ccc(C(F)(F)F)cc3)c2)c1,23.7%
